Data as given in PubChem BioAssay AID1259324 (C. David Weaver Laboratory, Vanderbilt University, 2017).
Out of some 34,000 compounds screened, fewer than 10 were called active.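 How the source made its calls: active means primary screen hit, no activity in plain HEK293 cells, and in GIRK2-only cells above 5% efficacy rising with concentration; inactive means the rest, including fluorescent compounds.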 These entries were drawn from the full list.

biological target: G protein-activated inward rectifier potassium channel 2 (Homo sapiens) (UniProt P48051); assay: activators of NPY4-receptor-primed GIRK2 channels, summary, cell-based, HEK293, thallium flux (AID 1259324); details: HEK293 GIRK2/NPY4 cells, thallium flux fluorescence
Sequence (P48051 whole entry, looked up): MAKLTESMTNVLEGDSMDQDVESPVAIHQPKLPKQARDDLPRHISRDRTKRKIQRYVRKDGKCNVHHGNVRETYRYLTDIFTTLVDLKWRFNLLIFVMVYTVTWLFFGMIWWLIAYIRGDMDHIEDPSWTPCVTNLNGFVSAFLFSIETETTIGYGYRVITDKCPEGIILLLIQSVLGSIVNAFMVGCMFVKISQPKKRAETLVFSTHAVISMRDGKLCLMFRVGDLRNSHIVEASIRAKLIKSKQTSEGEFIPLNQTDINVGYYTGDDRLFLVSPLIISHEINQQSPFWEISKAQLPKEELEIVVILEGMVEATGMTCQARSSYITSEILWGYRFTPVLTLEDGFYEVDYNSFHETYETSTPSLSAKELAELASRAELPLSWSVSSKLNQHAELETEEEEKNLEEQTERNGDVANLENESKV

outcome, inactive:
CCCNC(=O)C(=O)Nc1c2c(nn1C(C)(C)C)CSC2
O=C(Nc1ccc(Cl)cc1)N1CCC2(CC1)NC(=O)N(CCOc1ccccc1)C2=O
O=C(CCn1ccc(=O)[nH]c1=O)N1CCN(c2ccc(-c3ccccn3)nn2)CC1
Cn1cnc2cc(OC(=O)c3ccc(=O)[nH]n3)ccc21
O=C(Cc1ccc2c(c1)OCO2)Nc1nnc(-c2ccc(Br)s2)o1
CC1(C)Cc2cccc(OCCCS(=O)(=O)N3CCCCC3)c2O1
O=C(Cn1cnc(-c2cccs2)cc1=O)NCCOc1ccc(F)cc1
COC(=O)c1ccc(-c2csc(NC(=O)CS(=O)(=O)Cc3ccccc3)n2)cc1
Cc1cccc(C(=O)Nc2cc(-c3ccco3)nn2-c2nc(C)cc(=O)[nH]2)c1
CON(C)C(=O)C1CN(C(=O)c2cccs2)C1
COc1cn(CC(=O)Nc2ccc3c(c2)OCO3)c(CSc2ncccn2)cc1=O
CCOC(=O)C1CCN(C(=O)c2csc(Nc3ccccc3)n2)CC1
COc1ccc(CC(=O)NCCOc2ccc(F)cc2)cc1OC
CCOc1ccc2nc(NC(=O)c3ccc(S(=O)(=O)N(C)C)o3)sc2c1
O=c1[nH]c(SCc2nc(-c3cccc(C(F)(F)F)c3)no2)nc2ccsc12
COc1cc(N2CCN(S(C)(=O)=O)CC2)nc(OC)n1
CCC(CO)NC(=O)C(=O)Nc1c2c(nn1-c1ccccc1)CS(=O)(=O)C2 (configuration not stated)
CN1CCN(C(CNS(=O)(=O)c2ccc(C(C)(C)C)cc2)c2cccn2C)CC1 (configuration not stated)
COc1cccc(-n2nnnc2SCC(=O)Nc2ccccc2Cl)c1
COc1ccc(Cc2nnc(Nc3cc(C)ccc3C)[nH]c2=O)cc1
Cc1cc(=O)n(CC(=O)Nc2ccncc2)cn1
CCCCOc1ccc(C(=O)Nc2ccc3c(c2)CCC(=O)N3CCC)cc1
COc1cccc(C(=O)NCC2COC3(CCCCC3)O2)c1OC (configuration not stated)
NC(=O)C1CCN(c2oc(-c3ccco3)nc2S(=O)(=O)c2ccc(Cl)cc2)CC1
Cc1nnc(NC(=O)CCn2cnc3c(cnn3-c3ccc(F)cc3)c2=O)s1
O=C(NCC(=O)N1CCOC(c2ccccc2)C1)C(=O)NCc1ccccc1Cl (configuration not stated)
O=C(NCCc1ccc(F)cc1)c1cc(=O)c(OCc2ccccc2)co1 inactive; active
NC(=O)C1Cc2ccccc2N1C(=O)Nc1ccc2c(c1)OCO2 (configuration not stated)
CCc1nnc(NC(=O)c2nnn(-c3ccc(Cl)cc3)c2C)s1
COc1ccc(NC(=O)C2CCCCC2)cc1N1CCCCC1=O
COCCNC(=O)c1ccc(Oc2c(C)oc3cc(OC)ccc3c2=O)cc1
CN(C(=O)c1cccc(F)c1)C1(C)CCS(=O)(=O)C1 (configuration not stated)
Cc1cn2c3c(=O)n(C)c(=O)n(C)c3nc2n1CC(=O)c1ccc(Cl)cc1
Cc1cccc(NC(=O)c2ccc3nn(CC(=O)Nc4ccc(C)c(F)c4)c(=O)n3c2)c1
Cc1cccc(CC(=O)NCC2(c3cccs3)CCCC2)c1
CS(=O)(=O)N1CCC(CNC(=O)c2ccc(F)c(F)c2)CC1
O=C(NCCCN1CCCC1=O)C(=O)Nc1c2c(nn1-c1cccc(Cl)c1)CSC2
COc1ccc(S(=O)(=O)NCC(c2ccc(C)cc2)N2CCN(C)CC2)cc1OC (configuration not stated)
Cc1nc(-c2cccs2)c(CCC(=O)N(C)C2CCS(=O)(=O)C2)s1 (configuration not stated)
CNc1nn(CC(=O)Nc2ccc(C(C)=O)cc2)c(N)c1-c1nc(-c2ccc(C)cc2)no1
Cc1cc(-c2nnc(NC(=O)c3cccc(Oc4ccccc4)c3)o2)n(C)n1 inactive; active
COCC(C)(O)CNC(=O)Cc1cccc(C)c1 (configuration not stated)
CN1CCOc2ccc(NC(=O)C3(c4ccc(F)cc4)CC3)cc2C1=O
O=c1oc(-c2ccncc2)nc2c(Cl)cccc12
O=C(Cn1nc(C2CC2)c2cnn(-c3ccc(F)cc3)c2c1=O)N1CCOCC1
COC(=O)c1ccc(C(=O)NCCCC(=O)Nc2cccc3cccnc23)cc1
CN(C)C(=O)C(NC(=O)OC(C)(C)C)c1ccccc1Cl (configuration not stated)
CC(C)S(=O)(=O)c1ccc(CC(=O)NCc2n[nH]c(=O)c3ccccc23)cc1
O=C(c1ccc(N2CCCC2)nn1)N1CCN(C(=O)c2ccco2)CC1
O=C(c1ccc2c(c1)OCO2)N(Cc1ccsc1)Cc1ccccn1
CSc1nnc(CNC(=O)C23CC4CC(CC(C4)C2)C3)n1-c1ccccc1
Cc1ccc(S(=O)(=O)NCCNc2ccc(Nc3cccc(C)n3)nn2)c(C)c1
O=c1c2cn[nH]c2nc(SCc2nc(-c3ccccc3)no2)n1-c1ccccc1
O=C(Cc1cccc2ccccc12)NCCOc1ccc2c(c1)OCO2
Cc1cc(C)c2sc(N3CCN(C(=O)C4CCCN(S(C)(=O)=O)C4)CC3)nc2c1 (configuration not stated)
COc1cccc(C(=O)Nc2ccc(N3CCCC3=O)c(OC)c2)c1
Cc1ccc(NC(=S)NC(=O)c2ccc(F)cc2)nc1
Cc1cc(C)n(S(=O)(=O)c2cccc(S(C)(=O)=O)c2)n1
COc1ccc(-c2cc3c(=O)n(Cc4nc(-c5ccc(OC)cc5OC)no4)ccn3n2)cc1
CSc1ccccc1C(=O)Nc1nnc(-c2cc(C)nn2C)o1
Cn1c(=O)c2c(nc3n(CC(=O)O)c(-c4ccccc4)cn23)n(C)c1=O
COc1nn(C)cc1-c1nnc(SCC(=O)N2CCCc3ccccc32)n1C
Cc1cccc(CS(=O)(=O)NCC2(O)CCc3ccccc32)c1 (configuration not stated)
COC(=O)c1ccc(NC(=O)Cn2c(=O)n(C(C)C)c(=O)c3nscc32)cc1
NS(=O)(=O)c1ccc(NC(=O)c2ccc(=O)n(Cc3ccc(F)cc3)c2)cc1
CCOC(=O)Cc1csc(NC(=O)c2nc(-c3cnccn3)no2)n1
Cc1cccc(Nc2ccc(N3CCN(S(=O)(=O)c4cccs4)CC3)nn2)n1
